PubChem BioAssay (NCI)
About 83,000 compounds went through this panel and 20% of them were active in at least one assay; those are over-represented in the sample as a whole.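 Values shown are percent growth following 48 h exposure of cells in 96-well plates to a single concentration of compound; below 10 was considered active.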 Unmarked numbers belong to inactive results. Active and inactive are the calls of the source.

Tested on: SR leukemia
Test: NCI-60 one-dose screen, 48 h (100 = growth as untreated, 0 = no growth, -100 = all killed)
Conditions: 10 µM unless noted

Which growth does the source give for COc1cc2c3c(c4c5ccccc5[nH]c4c2c(OC)c1OC)C(=O)N(O)C3=O here?
The growth was 14.3%.

How did the growth turn out when Cc1cc2nc3c4cc(O)ccc4n(CCN(C)C)c3nc2cc1C was run?
Its growth is 8.05% (active).

For Cc1csc(Nc2nc(-c3ccc(Cl)cc3)nc(C(Cl)(Cl)Cl)n2)n1, which growth is on record?
Its growth is 57%.

With Cc1cc(C)nc(NC(N)=NCCc2ccccc2)n1 as the molecule, how does the growth read?
Its growth is 19.2%.

How did the growth turn out when COc1cc(-c2c(C#N)c(-c3cccs3)nc3c2c(-c2ccccc2)nn3-c2ccccc2)ccc1O was run?
Its growth is 60.5%.

CN1CCN(c2ccc3nc(-c4[nH]ncc4Nc4ncnc5c4OCCCN5)[nH]c3c2)CC1 was tested. Which growth did it give?
The growth was 3.46% (active).

Which growth does the source give for COC(=O)[C@]12CC[C@@H](C)[C@H](C)[C@@H]1C1=CC[C@@H]3[C@@]4(C)C[C@@H](O)[C@H](O)[C@@](C)(CO)C4=CC[C@@]3(C)[C@]1(C)CC2 here?
Its growth is -24.8% (active).

Which growth does the source give for O=C(NO)c1ccc(Cn2c(=O)n(-c3ccccc3)c(=O)c3ccccc32)cc1 here?
Its growth is 7.9% (active).

How did the growth turn out when COC(=O)[C@]12CC[C@@H](C)[C@H](C)[C@@H]1C1=CC(=O)[C@@H]3[C@@]4(C)C[C@@H](O)[C@H](O)[C@@]5(C)COC(=C45)C[C@@]3(C)[C@]1(C)CC2 was run?
Its growth is 7.5% (active).

How did the growth turn out when Cn1cc(-c2csc(-c3cn(CCN)c4ccc(F)cc34)n2)c2cccnc21 was run?
Its growth is 2.79% (active).

How did the growth turn out when CN(C)CCCCC(C(=O)CBr)(c1ccccc1)c1ccccc1 was run?
Its growth is 8.41% (active).

How did the growth turn out when CC/C=C\C[C@H]1CC=C2C(=O)C=C[C@@H]2CC=CCCCC(=O)O[C@@H](CCCCC)CC=C2C(=O)C=C[C@@H]2CC=CCCCC(=O)O[C@@H](CCCCC)CC=C2C(=O)C=C[C@@H]2CC=CCCCC(=O)O[C@@H](CCCCC)CC=C2C(=O)C=C[C@@H]2CC=CCCCC(=O)O1 was run?
Its growth is 2.79% [7.9 µM] (active).
